# In paper PMC4102417:
# System: murine 3T3 fibroblasts
# Assay: primary screen, percent viability or growth; higher = less effect of the substance
# Protocol: Similarly, for measuring the cytotoxicity concentration (CC50) for 3T3 fibroblast cells, cultures were incubated with drugs for 72 hours and developed using Alamar Blue (Alamar Biosciences Inc, Sacramento, CA) as previously described.
row,Compound,Mammalian (3T3) cell % growth at 10 uM [%]
1,O=c1[nH]c2ccccc2n1C1CCN(CCCC(c2ccc(F)cc2)c2ccc(F)cc2)CC1,8.1
2,C=C(C)[C@@H]1CC[C@]2(CO)CC[C@]3(C)[C@H](CC[C@@H]4[C@@]5(C)CC[C@H](O)C(C)(C)[C@@H]5CC[C@]43C)[C@@H]12,100
3,CC1OC(OC2C(OC3CCC4(C)C(CCC5(C)C4CC=C4C6CC(C)(C)CCC6(C(=O)O)CCC45C)C3(C)CO)OCC(O)C2O)C(O)C(O)C1O (stereo not shown),6.8
4,CNc1ccc(C(=O)CC(O)CCC(C)C2OC(=O)CC(O)CC(=O)CC(O)CC(O)CC(O)CC(O)CC3(O)CC(O)C(C(=O)OC)C(CC(O[C@@H]4O[C@H](C)[C@@H](O)[C@H](N)[C@@H]4O)/C=C/C=C/C=C/C=C\C=C/C=C/C=C/C2C)O3)cc1 (stereo partly shown),97.3
5,C=C1C(=O)O[C@H]2[C@H]1CC/C(C)=C/CC[C@@]1(C)O[C@@H]21,0.7
6,CCCC(C(=O)OCCN(CC)CC)(c1ccccc1)c1ccccc1,100
7,CN(C)CCC=C1c2ccccc2CCc2ccccc21,100
8,NCCc1ccc(O)c(O)c1,2.4
9,CN1CCN(CCCN2c3ccccc3Sc3ccc(C(F)(F)F)cc32)CC1,94.7
10,C=CC(C)(O)CCC1C(=C)CC(O)C2C(C)(C)CCCC12C (stereo not shown),74
11,CCN(CC)CCCC(C)Nc1c2ccc(Cl)cc2nc2ccc(OC)cc12.Cl.Cl (stereo not shown),5.3
12,CC(C)COCC(CN(Cc1ccccc1)c1ccccc1)N1CCCC1.Cl (stereo not shown),89.6
13,COc1cc([C@@H]2c3cc4c(cc3[C@@H](O[C@@H]3O[C@@H]5CO[C@@H](c6cccs6)O[C@H]5[C@H](O)[C@H]3O)[C@H]3COC(=O)[C@H]23)OCO4)cc(OC)c1O,50.4
14,CC(=O)O[C@]1(C(C)=O)CC[C@H]2[C@@H]3C=C(Cl)C4=CC(=O)CC[C@]4(C)[C@H]3CC[C@@]21C,97.4
15,CCN(CC)Cc1cc(Nc2ccnc3cc(Cl)ccc23)ccc1O,24.4
16,O=c1c(-c2cc(O)c(O)c(O)c2)coc2cc(O)c(O)c(O)c12,73.7
17,C1CCC(C(CC2CCCCN2)C2CCCCC2)CC1.O=C(O)/C=C\C(=O)O (stereo not shown),-0.2
18,Cc1cccc2c3c(ccc12)C1=C(C(=O)C3=O)[C@@H](C)CO1,77.1
19,COc1ccc2cc1Oc1ccc(cc1)C[C@H]1c3cc(c(OC)cc3CCN1C)Oc1c(OC)c(OC)cc3c1[C@H](C2)N(C)CC3,14.6
20,CC(=O)Oc1cc2c(c(C)c1OC(C)=O)CC=C1C2(C)CCC2(C)C3CC(C)(C(=O)O)CCC3(C)CCC12C (stereo not shown),0.6

row,Compound,Mammalian (3T3) cell % growth at 10 uM [%]
1,Clc1ccc2c(c1)C(N1CCNCC1)=Nc1ccccc1O2,98
2,CC(C1OC(C)(C)C(O)C1O)C1CCC2(C)C3=CCC4C(C)(C)C(=O)CCC4(C)C3CCC12C (stereo not shown),92.7
3,Cl.Fc1ccc(C2CCNCC2COc2ccc3c(c2)OCO3)cc1 (stereo not shown),100
4,C=CC(C1=CC(=O)C(OC)=CC1=O)c1ccccc1 (stereo not shown),0.9
5,O=C(/C=C/c1ccc(O)c(O)c1)OCCc1ccccc1,1.4
6,CC(C)=CCc1c2c(c3occ(-c4ccc(O)cc4)c(=O)c3c1O)C=CC(C)(C)O2,30.6
7,CCC(=C(c1ccccc1)c1ccc(OCCN(C)C)cc1)c1ccccc1,97
8,O=C1C=CC(=O)c2c(O)cccc21,66.4
9,Clc1ccccc1C(c1ccccc1)(c1ccccc1)n1ccnc1,100
10,CN(C)C(=S)SSC(=S)N(C)C,0.3
11,COc1cc(OC)c2c(=O)c(O)c(-c3ccc(OC)c(OC)c3)oc2c1,39.6
12,CCCCCC(=O)O[C@]1(C(C)=O)CC[C@H]2[C@@H]3CCC4=CC(=O)CC[C@]4(C)[C@H]3CC[C@@]21C,100
13,COc1cc(O)c2c(=O)cc(-c3ccc(OC)c(-c4c(O)cc(O)c5c(=O)cc(-c6ccc([O-])cc6)oc45)c3)oc2c1.[K+],4.2
14,C#C[C@]1(O)CC[C@H]2[C@@H]3CCC4=Cc5oncc5C[C@]4(C)[C@H]3CC[C@@]21C,90.2
15,C[C@@H]1C[C@@H]([C@H](O)CC2CC(=O)NC(=O)C2)C(=O)[C@@H](C)C1,36.9
16,O=c1cc(-c2cc(O)c(O)c(O)c2)oc2cc(O)cc(O)c12,100
17,Clc1ccc(COC(Cn2ccnc2)c2ccc(Cl)cc2Cl)cc1 (stereo not shown),100
18,CCC1(O)CC(OC2CC(N(C)C)C(O)C(C)O2)c2c(cc3c(c2O)C(=O)c2c(O)ccc(O)c2C3=O)C1C(=O)OC (stereo not shown),0.8
19,COc1c(C)c2c(c(O)c1C/C=C(\C)CCC(=O)O)C(=O)OC2,97.2
20,Clc1ccc(C(OCCN2CCCCC2)c2ccccc2)cc1 (stereo not shown),100
